Bioassay records as filed in PubChem BioAssay.
Only some compounds are listed: those with a hit (about 19% of all), similar ones and a draw of the others.
DT40 TDP1 CPT: DT40-hTDP1 cell growth loss with CPT; actives 12% (n = 420,000); chicken DT40 Tdp1-/-;hTDP1 cells + 20 nM CPT, ATP luminescence, 48 h; Potency, µM (series often up to 46.2 µM), inactives show at the top dose activity change, negative = growth inhibition, actives largely listed as inhibitors; further: potency means the concentration at half of the fitted maximal effect; nearly all actives have a fitted effect of over 55% in size
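Chicken DT40 Tdp1-/- cells complemented with human TDP1, 400 cells/well, exposed to compounds plus 20 nM camptothecin for at least 48 h at 37 C; viability read as ATP content by CellTiter-Glo luminescence.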
HT1080-NT tox: kills 2HG-producing HT-1080-NT fibrosarcoma cells; HT-1080-NT fibrosarcoma viability, CellTiter-Glo ATP luminescence, 48 h; Potency, µM (doses to about 46.1 µM), for the others: at the top dose activity, negative = less viability, usual class: cytotoxic; actives 1.6% (n = 360,000);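 further: NT is the 2HG producing partner of a matched IDH1 knockdown line; potency means the concentration at half of the fitted maximal effect; 0% = DMSO-treated cells and -100% = media-only wells without cells; nearly all actives have a fitted effect of over 55% in size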
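Viability by CellTiter-Glo luminescence after 48 h compound exposure at 37C of HT-1080-NT cells (750/well, RPMI, 5% FBS). % activity scaled between DMSO wells and medium-only wells, then curve-fitted and categorized by curve class.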
TDP1 cell noCPT: qHTS for Inhibitors of human tyrosyl-DNA phosphodiesterase 1 (TDP1): qHTS in cells in absence of CPT | AID 686978, 2013 | actives 15% (n = 420,000) | DT40 Tdp1-/- hTDP1 cells, no CPT, ATP luminescence, 48 h | Potency, µM (doses to about 46.2 µM), for the others: at the highest dose activity change, negative = growth inhibition, most hits filed as inhibitors; further: potency means the concentration at half of the fitted maximal effect; nearly all actives have a fitted effect of over 55% in size
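Compound effects on proliferation are scored in DT40 Tdp1-/-;hTDP1 cells in the absence of CPT. ATP levels (CellTiter-Glo luminescence) are recorded after a ≥48 hr, 37 °C incubation.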
IL1B secr inh: blocks inflammasome-driven IL-1 beta release; THP-1 LPS/ATP IL-1B secretion, AlphaLISA, 16 h; hits give low values; actives 4.7% (n = 360,000); activity change, % at 57.5 µM; in the data active means activity change below about -50%; inconclusive means mostly about -30% to -49%
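Secreted IL-1B measured by AlphaLISA bead assay after 16 h compound exposure of THP-1 cells; compounds (final up to 57.5 uM) added 1 h before LPS (250 ng/mL) and ATP (1.25 mM) stimulation; lower signal means less secretion.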
HT1080 IDH1KD tx: toxicity to HT-1080 IDH1 knockdown cells (counter line) | HT-1080 IDH1 knockdown viability, ATP luminescence, 48 h | Potency, µM (series often up to 46.1 µM), inactives show at the top dose activity, negative = toxicity, actives largely listed as cytotoxic | actives 2% (n = 360,000);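 further: potency means the concentration at half of the fitted maximal effect; 0% = DMSO wells and -100% = cell-free medium wells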
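Luminescent ATP read-out (CellTiter-Glo, 10 min at room temperature) after 48 h compound exposure at 37 °C gave viability of IDH1-knockdown HT-1080 cells. Activity was normalised to DMSO and cell-free wells, then fitted as concentration-response curves.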
uPA surface inh: blocks generation of uPA at the cell surface. cell surface uPA generation assay, qHTS. Potency, µM (top dose mostly 38.3 µM), for the others: top-dose activity change, negative = inhibition, most hits filed as inhibitors. actives 0.31% (n = 330,000). AID 540303; active means well fitted inhibition curve with a large enough effect; inconclusive means small, poorly fitted or top-dose-only effect; inactive means no such curve, though single readings can be large or run the other way; tested in mouse RAW 264.7 cells; further: potency means the concentration at half of the fitted maximal effect; nearly all actives have a fitted effect of over 55% in size
The depositor's hits bear a star; [ ] = remark or other dose. Unless noted, the call rests on the fitted dose curve; in most records, active means well fitted curve in the direction sought with a large enough effect; inconclusive means small, poorly fitted or top-dose-only effect, or another doubt; inactive means no such curve, though single readings can be large; an effect the other way counts as inactive or inconclusive. Unless noted, on the % scale 0 is the no-effect control and ±100 the full control effect.

Screening Oc1cccc(/C=N/n2c(C3CCCCC3)n[nH]c2=S)c1 returned DT40 TDP1 CPT 7%, HT1080-NT tox -11%, TDP1 cell noCPT -22%, IL1B secr inh 9, HT1080 IDH1KD tx -14% and uPA surface inh 2%.
Screening Cc1ccc2c(C)ccnc2c1 returned DT40 TDP1 CPT 10µM* and TDP1 cell noCPT 7.1µM*.
Screening COc1ccc(Cl)cc1C(=O)Nc1ccc(NC(C)=O)cc1 returned DT40 TDP1 CPT 1%, HT1080-NT tox 0%, TDP1 cell noCPT 1%, IL1B secr inh -14, HT1080 IDH1KD tx -2% and uPA surface inh -5%.
For CCOC(=O)CNC(=O)N1CCc2ccc(NC(=O)c3ccccc3Cl)cc2C1 the results were DT40 TDP1 CPT 18µM*, HT1080-NT tox -19%, TDP1 cell noCPT 8.2µM*, IL1B secr inh 0, HT1080 IDH1KD tx -28% and uPA surface inh inconclusive.
For O=C1S/C(=C\C=C\c2ccco2)C(=O)N1c1ccc(O)cc1 the results were DT40 TDP1 CPT 18µM*, HT1080-NT tox inconclusive, TDP1 cell noCPT inconclusive, IL1B secr inh -97*, HT1080 IDH1KD tx inconclusive and uPA surface inh 1%.
Cc1nc2ccccc2nc1/C=C/c1ccc(N(C)C)cc1 was read as DT40 TDP1 CPT 0.5µM* and TDP1 cell noCPT 0.5µM*.
Screening O=C1S/C(=C/c2ccccc2F)C(=O)N1CCN=C1NS(=O)(=O)c2ccccc21 returned DT40 TDP1 CPT 16µM*, HT1080-NT tox -3%, TDP1 cell noCPT inconclusive, IL1B secr inh -97*, HT1080 IDH1KD tx -8% and uPA surface inh -3%.
CCCC(=O)N1CCC1(C)C(=O)Nc1ccccc1C(C)(C)C (centres undefined) was read as DT40 TDP1 CPT 0%, HT1080-NT tox 25%, TDP1 cell noCPT -18%, IL1B secr inh 25 and HT1080 IDH1KD tx 19%.
For CN1CCN(CCOCCOc2ccc(Br)cc2Cl)CC1 the results were DT40 TDP1 CPT inconclusive, HT1080-NT tox 6%, TDP1 cell noCPT inconclusive, IL1B secr inh 0, HT1080 IDH1KD tx 1% and uPA surface inh 11%.
Screening CNC(=O)c1ccc2nc(Cc3ccccc3)oc2c1 returned DT40 TDP1 CPT -15% and TDP1 cell noCPT -16%.
Screening O=C(N1CCOCC1)N1c2ccccc2Sc2ccccc21 returned DT40 TDP1 CPT inconclusive, HT1080-NT tox inconclusive, TDP1 cell noCPT 23µM*, IL1B secr inh -10, HT1080 IDH1KD tx 14µM* and uPA surface inh -13%.
Screening CCN(CC)S(=O)(=O)c1cccc(S(=O)(=O)N2CCCCC2)c1 returned DT40 TDP1 CPT -6%, HT1080-NT tox 1%, TDP1 cell noCPT -8%, IL1B secr inh -2, HT1080 IDH1KD tx 0% and uPA surface inh 8%.
Screening O=C(Nc1cc2c(cc1C(=O)c1ccccc1Cl)OCCO2)c1ccccc1 returned DT40 TDP1 CPT -12% and TDP1 cell noCPT -10%.
Screening COc1ccc(CCNc2oc(COc3ccccc3F)nc2C#N)cc1OC returned DT40 TDP1 CPT inconclusive, HT1080-NT tox -8%, TDP1 cell noCPT 26µM*, IL1B secr inh 0, HT1080 IDH1KD tx inconclusive and uPA surface inh -5%.
O=C(Nc1ccccc1)Nc1nnc([C@@H]2C[C@H](O)[C@@H](CO)O2)s1 was read as DT40 TDP1 CPT -24%, HT1080-NT tox 17%, TDP1 cell noCPT -19%, IL1B secr inh -2 and HT1080 IDH1KD tx 25%.
`Cc1ccc(NC(=O)c2cnn(-c3ccccc3)c2C)cc1C` gave DT40 TDP1 CPT inconclusive, HT1080-NT tox -1%, TDP1 cell noCPT inconclusive, IL1B secr inh inconclusive, HT1080 IDH1KD tx -18% and uPA surface inh -6%.
For COc1ccc(CCNC(=O)CCC(=O)NC2CCCC(C)C2C)cc1OC (centres undefined) the results were DT40 TDP1 CPT 1%, HT1080-NT tox 13%, TDP1 cell noCPT -18%, IL1B secr inh 6, HT1080 IDH1KD tx 2% and uPA surface inh 2%.
Screening CCN(CC)S(=O)(=O)c1ccc(N2CCOCC2)c(NC(=O)Cc2ccccc2F)c1 returned DT40 TDP1 CPT -27%, HT1080-NT tox 3%, TDP1 cell noCPT 15µM*, IL1B secr inh -3, HT1080 IDH1KD tx 2% and uPA surface inh -8%.
Cc1ccc(S(=O)(=O)N(CC(=O)N2CCc3ccccc3C2)c2ccc(Cl)c(Cl)c2)cc1 was read as DT40 TDP1 CPT inconclusive, HT1080-NT tox 0%, TDP1 cell noCPT inconclusive, IL1B secr inh inconclusive, HT1080 IDH1KD tx -10% and uPA surface inh 1%.
`O=C(c1cnccn1)N1CCC2(CCN(Cc3ccncc3)CC2)CC1` gave DT40 TDP1 CPT 6% and TDP1 cell noCPT inconclusive.
For CCOc1ccc(NC(=O)Cn2c(=O)n(Cc3ccc(C(=O)NCc4ccc(C)cc4)cc3)c(=O)c3ccccc32)cc1 the results were DT40 TDP1 CPT 16µM* and TDP1 cell noCPT 15µM*.
Screening Cc1ccc(C(O)c2ncc(-c3ccccc3C(F)(F)F)[nH]2)cc1F (centres undefined) returned DT40 TDP1 CPT inconclusive, HT1080-NT tox -20%, TDP1 cell noCPT inconclusive, IL1B secr inh 45 and HT1080 IDH1KD tx -10%.
`COC(=O)C1(C)COP(=O)(Nc2ccc(OC)cc2)OC1` (centres undefined) gave DT40 TDP1 CPT -27%, HT1080-NT tox 11%, TDP1 cell noCPT -28%, IL1B secr inh 24 and HT1080 IDH1KD tx 3%.
Cc1ccc(S(=O)(=O)N2CCC(C(=O)NC3CC(C)(C)NC(C)(C)C3)CC2)cc1C was read as DT40 TDP1 CPT -1%, HT1080-NT tox -11%, TDP1 cell noCPT -10%, IL1B secr inh 14, HT1080 IDH1KD tx 0% and uPA surface inh 7%.
CN(C)c1ccc(C(=O)OCC#CCSc2nnc(-c3cccc4ccccc34)o2)cc1 was read as uPA surface inh -5%.
`O=C(NC1CCC(O)CC1)c1ccc(-c2ccc(Cl)cc2)o1` (centres undefined) gave DT40 TDP1 CPT inconclusive, HT1080-NT tox -2%, TDP1 cell noCPT inconclusive, IL1B secr inh -62*, HT1080 IDH1KD tx 0% and uPA surface inh -1%.
